# Assay results reported in PubChem BioAssay (EPA / NIEHS).
# “And” between values parts separate entries of the source, which are not always exact repeats. Identical values can stand only once. The source made the active and inactive calls. How the source made its calls: active means hit-call score of the fitted dose curve at least 0.9, where 1 is the maximum; inactive means score below 0.9.
# Assay: BSK_BE3C_SRB: Viability Assessment in the BioMAP Diversity Plus: BE3C Assay (AID 2283028);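 on AC50: fitted both ways so AC50 may mark signal gain or loss versus DMSO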
# Settings: primary human bronchial epithelial cells
# Description: BSK_BE3C is a cell-based, multiplexed-readout assay that uses bronchial epithelial cell, a human lung primary cell, with measurements taken at 24 hours after chemical dosing in a 96-well plate.BSK_BE3C_SRB is an assay component measured in the BSK_BE3C assay. It measures 0.1% sulforhodamine related to cell death using Sulforhodamine staining technology.Data from the assay component BSK_BE3C_SRB was analyzed into 1 assay endpoint. This assay endpoint, BSK_BE3C_SRB, was analyzed with bidirectional fitting relative to DMSO as the negative control and baseline of activity. Using a type of viability reporter, gain or loss-of-signal activity can be used to understand changes in the signaling. Furthermore, this assay endpoint can be referred to as a primary readout, because this assay has produced multiple assay endpoints where this one serves a signaling function. To generalize the intended target to other relatable targets, this assay endpoint is annotated to the cell morphology intended target family, where the subfamily is cell conformation.
# The levels of cell surface (or secreted, indicated by the prefix "s") biomarker endpoints were measured by ELISA. Overt cytotoxicity to cells in confluent adherent cultures (all systems other than the BT system) was assessed by measuring total protein levels using sulforhodamine B (SRB) staining in parallel cultures at the time of biomarker measurements, indicated as SRB endpoints. For proliferation assays for adherent cell types, individual cell types are cultured at sub-confluence and relative cell numbers quantified by SRB staining at time points optimized for each system (48 h: 3C and CASM3C systems; 72 h: BT and HDF3CGF systems; 96 h: SAg system). SRB was performed by staining cells with 0.1% SRB after fixation with 10% TCA and reading wells at 560 nm.Viability and proliferation of PBMC (T cells) was quantified by Alamar Blue reduction for the SAg and BT systems. For PBMC viability (referred to as PBMC Cytotoxicity within the assay endpoint names), cells were plated (75,000/well in a 96-well plate) and then chemical samples added for 1 h before addition of activators, SEB and TSST-1 (20 ng/mL final concentration each). Cells were incubated for 90 h. Then, Alamar Blue (20 uL/well) (Invitrogen, Cat DAL1100) was added for 6 h, and the plates were read with a fluorescence microplate reader at 546/580 nm (excitation/emission). For PBMC proliferation, cells were plated and activated as above but incubated for only 16 h prior to addition of Alamar Blue. Plates were read after 6 h.
SMILES,outcome,AC50
Nc1ccc(-c2ccc(N)cc2)cc1,inactive,
Cc1cc(-c2ccc(N)c(C)c2)ccc1N,inactive,
Cc1cccc(C)c1N,inactive,
CC(C)(O)C(=O)Nc1ccc([N+](=O)[O-])c(C(F)(F)F)c1,inactive,
Cc1ccc(O)c(C)c1,inactive,
O=C(NC(=O)c1cc(F)c(F)cc1Cl)Nc1cc(F)ccc1N1CCC(C(=O)O)CC1,inactive,
O=C(O)C(F)(F)C(F)(F)C(F)(F)C(F)(F)C(F)(F)C(F)(F)C(F)(F)C(F)(F)C(F)(F)F,,29.6 µM (active) and 12.6 µM (active) and 15.8 µM (active)
CCOC(=O)C(O)(c1ccc(Cl)cc1)c1ccc(Cl)cc1,inactive,
CCC(C)c1cc([N+](=O)[O-])cc([N+](=O)[O-])c1O (stereo not given),inactive,
CCCN(CCC)N=O,inactive,
COc1ccc(O)c(C(C)(C)C)c1,inactive,
Cc1ccccc1CO[C@@H]1C[C@@]2(C(C)C)CC[C@]1(C)O2,inactive,
ClC(Cl)=C(c1ccc(Cl)cc1)c1ccc(Cl)cc1,inactive,
Cc1ccccc1O,inactive,
C=CC(N)=O,inactive,
CC#Cc1cc(C)nc(Nc2ccccc2)n1,inactive,
NS(=O)(=O)C(F)(F)C(F)(F)C(F)(F)C(F)(F)C(F)(F)C(F)(F)C(F)(F)C(F)(F)F,,25.8 µM (active) and 51.3 µM (active)
CCCCCCCCOC(=O)c1ccccc1C(=O)OCCCCCCCC,inactive,
CCCCCCCCCC[N+](C)(C)CCCCCCCCCC,,5.15 µM (active)
CO/C=C(/C(=O)OC)c1ccccc1COc1cccc(C(F)(F)F)n1,inactive,

SMILES,outcome,AC50
O=C(O)C(F)(F)C(F)(F)C(F)(F)C(F)(F)C(F)(F)F,inactive,
CC(C)C(=O)OCC(C)(C)C(OC(=O)C(C)C)C(C)C (stereo not given),inactive,
CN(C)c1nc(=O)n(C2CCCCC2)c(=O)n1C,inactive,
O=C(NC(=O)c1c(F)cccc1F)Nc1cc(Cl)c(OC(F)(F)C(F)F)c(Cl)c1,inactive,
CCC(=O)O[C@H]1CC[C@H]2[C@@H]3CCC4=CC(=O)CC[C@]4(C)[C@H]3CC[C@]12C,inactive,
CCOP(=S)(OCC)SCSC(C)(C)C,inactive,
Nn1cnnc1,inactive,
CCCCCCOC(=O)c1ccccc1C(=O)OCCCCCC,inactive,
CCNc1nc(NC(C)C)nc(SC)n1,inactive,
O=C(O)C(F)(F)C(F)(F)C(F)(F)C(F)(F)C(F)(F)C(F)(F)C(F)(F)C(F)(F)F,,34.8 µM (active) and 49.8 µM (active)
C[C@]12CCC(=O)C=C1CC[C@@H]1[C@@H]2CC[C@]2(C)C(=O)CC[C@@H]12,inactive,
ClC1=C(Cl)[C@]2(Cl)[C@@H]3[C@@H]4C[C@@H]([C@H]5O[C@@H]45)[C@@H]3[C@@]1(Cl)C2(Cl)Cl,inactive,
CCOCCOC(C)=O,inactive,
CCCCCCCCCc1ccc(O)cc1,,15.1 µM (active)
Cc1cccc([N+](=O)[O-])c1,inactive,
C[C@]12CCC(=O)C=C1CC[C@@H]1[C@@H]2CC[C@@]2(C)[C@H]1CC[C@]2(C)O,inactive,
CC(C)(c1ccccc1)c1ccc(O)cc1,,32.3 µM (active)
CN(C)CCO,inactive,
O=S(=O)(O)C(F)(F)C(F)(F)C(F)(F)C(F)(F)C(F)(F)C(F)(F)F,inactive,
O=C(N[C@H]1CN2CCC1CC2)c1cc2ccoc2cn1,inactive,
